For 97 compounds, inhibition results are on record in PubChem BioAssay AID1671202 (University of Kansas High Throughput Screening Laboratory, 2021).

The structures appear in SMILES notation. Values joined by “and” are separate entries in the source; they are usually repeats but may differ in a detail not shown here. Equal entries are not always repeated. Out of some 190,000 compounds screened, about 6,900 (3.6%) were called active. This is one part of a sample in which actives are shown more often than they occur. Unmarked numbers belong to inactive results. Cut-off read from the data, not from the text of the source: active = inhibition above about 50%; inactive = the rest.

Huntingtin (Homo sapiens), sequence (P42858 whole entry, looked up, stated change not applied): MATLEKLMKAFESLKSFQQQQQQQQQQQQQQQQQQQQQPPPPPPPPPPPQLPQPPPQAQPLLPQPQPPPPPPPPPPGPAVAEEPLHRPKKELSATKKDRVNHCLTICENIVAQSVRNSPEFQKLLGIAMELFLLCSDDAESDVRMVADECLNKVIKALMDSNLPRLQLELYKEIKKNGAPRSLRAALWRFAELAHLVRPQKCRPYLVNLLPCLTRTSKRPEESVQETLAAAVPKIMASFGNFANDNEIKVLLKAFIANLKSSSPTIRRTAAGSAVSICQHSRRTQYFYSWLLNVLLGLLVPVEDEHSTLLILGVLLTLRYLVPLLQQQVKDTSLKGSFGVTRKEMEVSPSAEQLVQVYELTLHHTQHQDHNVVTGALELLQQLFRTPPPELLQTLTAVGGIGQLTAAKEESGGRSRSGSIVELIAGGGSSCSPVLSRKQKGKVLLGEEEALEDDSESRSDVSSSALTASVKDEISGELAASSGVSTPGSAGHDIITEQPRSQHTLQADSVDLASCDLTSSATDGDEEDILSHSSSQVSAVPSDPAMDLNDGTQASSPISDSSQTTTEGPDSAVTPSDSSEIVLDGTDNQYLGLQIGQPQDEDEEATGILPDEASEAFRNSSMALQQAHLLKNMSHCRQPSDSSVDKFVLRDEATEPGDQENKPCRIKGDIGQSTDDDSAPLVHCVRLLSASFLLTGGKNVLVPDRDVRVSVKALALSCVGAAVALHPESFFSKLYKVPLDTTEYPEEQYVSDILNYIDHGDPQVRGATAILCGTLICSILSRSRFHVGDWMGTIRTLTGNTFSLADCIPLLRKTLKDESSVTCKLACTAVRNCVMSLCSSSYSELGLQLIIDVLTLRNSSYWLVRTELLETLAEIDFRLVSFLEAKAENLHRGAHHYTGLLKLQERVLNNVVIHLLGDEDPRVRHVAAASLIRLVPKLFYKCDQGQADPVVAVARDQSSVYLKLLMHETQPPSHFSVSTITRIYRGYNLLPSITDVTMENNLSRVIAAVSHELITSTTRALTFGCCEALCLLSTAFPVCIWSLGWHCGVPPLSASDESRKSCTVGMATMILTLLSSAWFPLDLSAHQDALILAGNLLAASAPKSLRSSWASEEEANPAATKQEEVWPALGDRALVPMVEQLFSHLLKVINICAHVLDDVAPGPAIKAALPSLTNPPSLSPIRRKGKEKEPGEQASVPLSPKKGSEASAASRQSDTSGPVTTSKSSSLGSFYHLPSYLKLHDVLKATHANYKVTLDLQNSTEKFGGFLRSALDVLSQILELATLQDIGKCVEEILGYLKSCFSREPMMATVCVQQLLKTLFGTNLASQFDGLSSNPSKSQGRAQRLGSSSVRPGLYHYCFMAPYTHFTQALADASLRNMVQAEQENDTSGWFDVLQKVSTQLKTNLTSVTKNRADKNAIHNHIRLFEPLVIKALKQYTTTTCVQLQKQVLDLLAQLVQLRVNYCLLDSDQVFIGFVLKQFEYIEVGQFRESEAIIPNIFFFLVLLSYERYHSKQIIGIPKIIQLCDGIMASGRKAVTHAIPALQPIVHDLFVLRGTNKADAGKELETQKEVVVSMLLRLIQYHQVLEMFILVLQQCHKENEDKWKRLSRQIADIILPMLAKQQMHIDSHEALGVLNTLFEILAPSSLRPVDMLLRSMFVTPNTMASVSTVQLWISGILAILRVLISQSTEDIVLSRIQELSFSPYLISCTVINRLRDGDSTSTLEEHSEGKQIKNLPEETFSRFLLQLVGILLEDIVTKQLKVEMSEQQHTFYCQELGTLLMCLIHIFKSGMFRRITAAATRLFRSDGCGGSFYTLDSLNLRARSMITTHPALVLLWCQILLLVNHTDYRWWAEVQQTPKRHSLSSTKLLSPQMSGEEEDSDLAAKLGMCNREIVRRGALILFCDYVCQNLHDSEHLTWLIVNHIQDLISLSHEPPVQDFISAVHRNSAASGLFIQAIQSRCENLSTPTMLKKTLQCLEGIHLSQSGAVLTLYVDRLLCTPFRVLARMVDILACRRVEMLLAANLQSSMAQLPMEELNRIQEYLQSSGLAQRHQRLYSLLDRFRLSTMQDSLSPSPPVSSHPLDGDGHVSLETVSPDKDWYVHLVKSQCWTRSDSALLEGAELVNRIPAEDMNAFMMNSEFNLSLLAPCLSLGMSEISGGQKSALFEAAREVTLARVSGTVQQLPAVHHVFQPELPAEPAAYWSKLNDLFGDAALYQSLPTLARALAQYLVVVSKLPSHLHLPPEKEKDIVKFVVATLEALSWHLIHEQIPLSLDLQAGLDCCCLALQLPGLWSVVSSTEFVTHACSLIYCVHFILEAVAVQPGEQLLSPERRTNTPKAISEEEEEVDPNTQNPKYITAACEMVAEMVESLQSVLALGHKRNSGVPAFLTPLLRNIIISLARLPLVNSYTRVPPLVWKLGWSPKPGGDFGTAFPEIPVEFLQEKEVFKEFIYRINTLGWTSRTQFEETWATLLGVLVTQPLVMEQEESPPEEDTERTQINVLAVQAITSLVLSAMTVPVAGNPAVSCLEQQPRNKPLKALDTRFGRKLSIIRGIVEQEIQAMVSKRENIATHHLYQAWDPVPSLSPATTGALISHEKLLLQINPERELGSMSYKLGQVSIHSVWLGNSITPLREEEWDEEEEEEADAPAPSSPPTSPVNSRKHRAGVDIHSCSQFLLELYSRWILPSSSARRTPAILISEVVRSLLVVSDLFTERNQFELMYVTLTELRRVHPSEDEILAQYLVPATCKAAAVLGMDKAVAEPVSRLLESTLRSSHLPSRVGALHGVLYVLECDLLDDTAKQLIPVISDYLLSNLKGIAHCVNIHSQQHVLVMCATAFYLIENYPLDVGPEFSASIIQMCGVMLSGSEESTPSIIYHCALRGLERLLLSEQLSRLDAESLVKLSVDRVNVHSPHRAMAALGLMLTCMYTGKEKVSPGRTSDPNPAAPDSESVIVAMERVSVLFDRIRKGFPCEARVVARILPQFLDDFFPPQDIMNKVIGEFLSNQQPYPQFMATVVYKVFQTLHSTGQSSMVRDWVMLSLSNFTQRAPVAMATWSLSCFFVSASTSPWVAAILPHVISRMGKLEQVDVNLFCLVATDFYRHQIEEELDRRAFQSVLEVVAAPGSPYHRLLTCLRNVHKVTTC

The experiment concerns the target Huntingtin (Homo sapiens) (UniProt P42858). Put plainly: mutant huntingtin-calmodulin interaction inhibitors – biochemical, AlphaScreen, primary screen (AID 1671202).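 Note: 0% = both proteins with DMSO and 100% = one protein alone.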 The following applies: AlphaScreen His-mHTT/GST-CaM binding, luminescence; at 15 µM, stronger effect = higher value. (In general: In Alpha technology, singlet oxygen from a donor bead excites a nearby acceptor bead.)
Take `O=C(c1cnccn1)N1CCCC2(C1)Nc1ccccc1NC2=NCc1ccccc1` (configuration not stated): the inhibition was 25.6%.

On to `CCCc1ccc(OCC(=O)c2ccc(O)c(C)c2O)cc1`, for which the inhibition is 80.4% (active).

For the compound `CN(C)c1ccc(CCCNC(=O)C23CC4CC(CC(C4)C2)C3)cc1`, the inhibition is 1.3%.

As for `COc1cc(N)ccc1NS(=O)(=O)c1ccc(C)cc1`, the inhibition was 10.8%.

Take `CCNC(=O)N(C)CC(=O)N1N=C(c2ccc(C)c(C)c2)CC1c1ccc(C)cc1` (configuration not stated): the inhibition is 73.4% (active).

Turning to `COCCOCC1CCN(C(=O)c2cccc(N(C)C)c2)CC1`, the inhibition was -11.5%.

Consider `CCc1ccccc1NC(=O)c1cc2n(n1)CCCN(Cc1ccc(F)cc1)C2=O`, for which the inhibition was -3.32%.

Turning to `COc1ccc(NC(=O)N2CCc3[nH]cnc3C2c2ccccc2)cc1OC` (configuration not stated), the inhibition is 3.67%.

For `COc1cccc(CC(=O)Nc2cccn3c(C)nnc23)c1`, the inhibition was -2.3%.

Consider `COc1cc(SC#N)ccc1N=Cc1c(C)[nH]n(-c2ccc(Br)cc2)c1=O`, for which the inhibition is 2%.

Take `COc1cccc(C(=O)NC(c2cccc([N+](=O)[O-])c2)c2cc(Cl)c3cccnc3c2O)c1` (configuration not stated): the inhibition is 19%.

For the compound `COc1ccc(C(CCN2CCOCC2)c2c(OC)cc(OC)c3c2OC(=O)CC3c2ccc(OC)cc2)cc1` (configuration not stated), the inhibition was 71.6% (active).

Take `O=C1NC(=O)/C(=C\c2ccc(OCc3ccc([N+](=O)[O-])cc3)c(Br)c2)N1`: the inhibition was 10%.

Turning to `Cc1sc2ncnc(N3CCN(c4ccccn4)CC3)c2c1-c1ccc(F)cc1`, the inhibition is 0.3%.

Take `Cc1cc(Cl)ccc1NC(=O)C(C)N(c1ccccc1)S(C)(=O)=O` (configuration not stated): the inhibition was -1.9%.

Consider `N#CC1=C(N)Oc2c(c(=O)[nH]c3ccccc23)C1c1cccs1` (configuration not stated), for which the inhibition is 8%.

Take `O=C(NCCc1ccccc1)c1cc2n(n1)CCCN(Cc1ccc(F)cc1)C2=O`: the inhibition is 3.53%.

Take `Cc1ccc(NC(=O)C2CC(=O)N(CCc3c[nH]c4ccc(Cl)cc34)C2)c(C)c1` (configuration not stated): the inhibition was 65% (active).

As to `CCN(CC)c1ccc(Nc2nc(-c3sc(C)nc3C)cs2)cc1`, the inhibition was 96.7% (active).

In the case of `Cc1ccc(NC(=O)CC2COc3ccccc3NC2=O)cc1C` (configuration not stated), the inhibition was -3.7%.

For the compound `CC1CN(C(=O)C2(c3ccccc3)CC2)CC1c1nc(-c2cccnc2)no1` (configuration not stated), the inhibition is 29.4%.

Take `CCOc1ccccc1NC(=O)c1nn(-c2ccccc2OC)c(=O)c2ccccc12`: the inhibition is -4%.

For `O=C(CSc1nnc(-c2ccco2)n1-c1ccccc1)Nc1ccc(F)cc1`, the inhibition was 11.2%.

Turning to `O=C(CSc1nc(-c2ccccc2)nc2c1CCCC2)c1ccc(O)c(O)c1`, the inhibition was 52% (active).

Take `Cc1ccccc1NCc1cc(=O)oc2cc(O)c(O)cc12`: the inhibition was 29.6%.

On to `COc1ccc(NC(=O)C[C@H]2C(=O)N(CCc3ccccc3)C[C@@H]2C)cc1`, for which the inhibition was -5.1%.

On to `Cc1[nH]c(=O)[nH]c(=O)c1S(=O)(=O)Nc1ccccn1`, for which the inhibition was -4%.

For `CC(C)(c1ccccc1)c1ccc(OCC(=O)Nc2ncn[nH]2)cc1`, the inhibition was 16%.

On to `O=C1CSC(c2ccccc2[N+](=O)[O-])N1c1ccc(Br)cc1` (configuration not stated), for which the inhibition is 28%.

`CC(=O)NCc1cnn(-c2ccc(C(=O)Nc3ccccc3)cc2)c1`: the inhibition is -1.5%.

Take `COc1ccc(NC(=O)C2CC(=O)N(c3ccc4oc(C)nc4c3)C2)cc1` (configuration not stated): the inhibition is 2.03%.

In the case of `Cc1cccc(C(=O)NCCC2CCN(C(=O)Nc3cccc(Cl)c3)CC2)c1`, the inhibition is -18.9%.

Regarding `COc1ccc(N=Cc2cc(Cl)cc(Cl)c2O)cc1OC`, the inhibition was 4%.

On to `COc1c(S(=O)(=O)Nc2ccc(CC(=O)O)cc2)ccc(Cl)c1Cl`, for which the inhibition is -3%.

Regarding `Cc1ccc(NC(=O)CSC2=NC(C)(C)N=C2c2ccccc2)c(C)c1`, the inhibition is -6.5%.

Consider `O=C(NCc1ccco1)c1cc2nc(-c3ccc(Cl)cc3)cc(C(F)(F)F)n2n1`, for which the inhibition is -2%.

For `O=[N+]([O-])c1ccc(SCCO)c2ncccc12`, the inhibition was 6%.

Take `C=CCNC(=O)c1cc(=O)[nH]c2c(Cl)cccc12`: the inhibition is 2.2%.

Consider `O=C1NC(=O)/C(=C/c2ccc(-c3ccccc3[N+](=O)[O-])o2)S1`, for which the inhibition was 37%.

With `Cc1ccc(C2=NC3(CCCCC3)N(CC(=O)Nc3cccc(C)c3)C2=O)cc1`, the inhibition was 0.12%.

`O=C(O)c1ccccc1-c1ccccc1C(=O)Nc1cccc2cccnc12`: the inhibition is 8.7%.

`O=C(CSc1ncn[nH]1)c1ccc(O)c(O)c1`: the inhibition was -5.2% and -1%.

`CCOc1ccc(NS(=O)(=O)c2ccc(Cl)cc2)cc1`: the inhibition was -13%.

In the case of `CCc1ccc(CN2CCC(C(=O)N3CCN(Cc4ccccc4)CC3)CC2)cc1`, the inhibition was 36.4%.

On to `O=C(Nc1ccc(F)cc1F)N1CCc2nc[nH]c2C1`, for which the inhibition was -5.8%.

Consider `CN(CC(=O)N1N=C(c2cccs2)CC1c1ccccc1F)C(=O)C1CCCC1` (configuration not stated), for which the inhibition is 23%.

Regarding `Cc1nc(C2CCN(C(=O)c3cccc(F)c3)CC2)sc1C(=O)NCc1cccnc1`, the inhibition is 9.99%.

`COc1cc(C=C2SC(=S)N(c3ccc(O)cc3)C2=O)ccc1O`: the inhibition is 58.5% (active).

Consider `COC(=O)Oc1c([N+](=O)[O-])cc2oc(=O)sc2c1[N+](=O)[O-]`, for which the inhibition was 53% (active).

On to `CCOc1ccccc1N1CCN(CC2CC3C=CC2C3)CC1` (configuration not stated), for which the inhibition was 3.9%.

`Cn1c(/C=C/c2ccc(Cl)cc2)nc2ccccc21`: the inhibition was -18.9%.

As for `CCCN1C(=O)COc2ccc(-c3noc(-c4ccccc4C(F)(F)F)n3)cc21`, the inhibition is -2.1%.

As to `CC(C)CNC(=O)C1CCN(c2nc3ccc(-c4ccncc4)nc3s2)CC1`, the inhibition was 4.07%.

Regarding `Cc1ccc(C(=O)N2CCCC(COc3ccc(C(=O)N4CCOCC4)cc3)C2)cc1` (configuration not stated), the inhibition was 5.35%.

For the compound `Cc1ccccc1-n1ccn(CC(=O)NCc2ccco2)c(=O)c1=O`, the inhibition was 1%.

`CCOc1ccc(S(=O)(=O)Nc2ccccc2F)c2cccnc12`: the inhibition was 4%.

For `COc1ccc(N=Cc2ccc(Cl)c([N+](=O)[O-])c2)cc1OC`, the inhibition was 57% (active).

On to `C=CCNC(=O)c1c(F)ccc(S(=O)(=O)N2CCCCCC2)c1F`, for which the inhibition was -7%.

Consider `C=CCOc1ccc(/C=C2\SC(=O)N(c3ccccc3)C2=O)cc1OC`, for which the inhibition was 3%.

Take `Cc1ccc(NC(=O)CC2COc3ccc(Cl)cc3NC2=O)cc1Cl` (configuration not stated): the inhibition is 92.5% (active).

On to `COc1ccc(OC)c(C2C3=C(CC(C)(C)CC3=O)Nc3ccccc3N2C(C)=O)c1` (configuration not stated), for which the inhibition was 8.9%.

As to `CC(C)=CCOc1ccc2cc(-c3ccccc3)c(=O)oc2c1`, the inhibition was -45.3%.

Take `CCCCN1C(=O)C(C)(C(=O)Nc2cccc(OC)c2)Oc2cccnc21` (configuration not stated): the inhibition is 4.7%.

`CCCN1CCn2cc(C(=O)N3CCN(c4cccc(OC)c4)CC3)nc2C1`: the inhibition is 4.51%.

On to `CC1(C)c2ccccc2N2CC(=O)NC21/C=C/c1cccc(Br)c1` (configuration not stated), for which the inhibition is 100% (active).

With `COc1ccc2oc(=O)c(-c3csc(Nc4cccc(C(C)=O)c4)n3)cc2c1`, the inhibition is 2%.

On to `O=C1C2C(C(=O)N1c1ccccc1[N+](=O)[O-])C1C=CC2C12CC2` (configuration not stated), for which the inhibition was 3%.

As to `O=C(NCC1(c2ccccc2)CCOCC1)C(=O)Nc1cccnc1`, the inhibition was -3.4%.

`Cc1cc(C(=O)NCC(c2cn(C)c3ccccc23)N(C)C)no1` (configuration not stated): the inhibition is 0.7%.

Take `CC1CCCC(Nc2ccc(N3C(=O)CCCC3=O)cc2[N+](=O)[O-])C1C` (configuration not stated): the inhibition is 48%.

For `COc1ccc(C2CC(c3ccccc3F)=NN2C(=O)CN2CCOCC2)cc1` (configuration not stated), the inhibition is 50.5% (active).

On to `N#Cc1nc(-c2ccco2)oc1N1CCN(C(=O)c2ccccc2F)CC1`, for which the inhibition was -5.8%.

In the case of `COc1ccc(S(=O)(=O)N=C2C=C(Br)C(=O)c3ccccc32)cc1`, the inhibition is 31%.

On to `COc1ccc(C(=O)N2CCC(c3nc(C(=O)N4CCSCC4)c(C)o3)CC2)cc1F`, for which the inhibition is 5.94%.

In the case of `CC1=C(C#N)C(=O)NC(=O)/C1=C\c1ccc(-c2ccc(Cl)c(C(=O)O)c2)o1`, the inhibition is 13%.

For the compound `CC(C)NC(=O)c1cn(-c2ccc(F)cc2)nn1`, the inhibition was 3.4%.

For `Cc1cccc(CNC(=O)c2cc(C(C)C)n3nccc3n2)c1`, the inhibition is -134%.

Take `O=C(COc1ccc(Cl)cc1Cl)NCCSc1c[nH]c2ccccc12`: the inhibition is 61% (active).

For `CC(=O)Nc1ccc(C(=O)N2CCN(c3cccc(Cl)c3)CC2)cc1`, the inhibition was 83.1% (active).

As for `CCN1CCCC1CNC(=O)c1ccc(Sc2ccc(C)cc2)c(NC(C)=O)c1` (configuration not stated), the inhibition is -3%.

As to `O=C(NC1CCCC1)C1CCNCC1`, the inhibition is -0.4%.

For `COc1ccccc1NC(=O)N1CCC2(CC1)NC(=O)c1cc(F)ccc1N2C`, the inhibition is -0.74%.

As to `Cc1cc(C(=O)Nc2ccccc2)nc2ccnn12`, the inhibition was -10.8%.

`Cc1cccc(-c2cc3n(n2)CCCN(C(=O)C(C)Oc2ccccc2)C3)c1` (configuration not stated): the inhibition was 42.9%.

For `COc1ccc(-n2nc3c(c2NC(=O)c2ccccc2Cl)CSC3)cc1`, the inhibition is 22%.

`CCC(Sc1nnnn1-c1ccccc1)C(=O)Nc1nnc(C(C)C)s1` (configuration not stated): the inhibition is 6.4%.

In the case of `CCOc1cccc2cc(C(=O)Nc3ccc(Cl)cc3Cl)c(=O)oc12`, the inhibition is 1%.

`COc1cc(C=C2C(=O)c3ccccc3C2=O)ccc1OCc1ccccc1`: the inhibition was 4%.

Turning to `Cc1ccc2c(c1)C(c1ccc(F)cc1)N(C(=O)c1c(F)cccc1Cl)CC(=O)N2` (configuration not stated), the inhibition was 22%.

On to `O=C1OC(c2ccccc2)=C/C1=C/c1cccn1-c1cccc([N+](=O)[O-])c1`, for which the inhibition was 77% (active).

In the case of `COc1ccc(Br)cc1C=C(NC(=O)c1cc(OC)c(OC)c(OC)c1)C(=O)N1CC2CC(C1)c1cccc(=O)n1C2` (configuration not stated), the inhibition was 73.4% (active).

As for `CCOc1ccccc1C1CC(c2ccc(Cl)cc2)Nc2nc(N)nn21` (configuration not stated), the inhibition is 54.2% (active).

Take `O=C(Nc1ccc(C(F)(F)F)cc1)N1CCc2[nH]cnc2C1c1ccncc1` (configuration not stated): the inhibition was 11.1%.

In the case of `COc1ccc(C2CC(C(F)(F)F)n3ncc(C(=O)Nc4ccc(C)c(C)c4)c3N2)cc1OC` (configuration not stated), the inhibition is 53% (active).

Consider `CCOC(=O)C1CCCN(C(=O)c2nn(-c3ccc(F)cc3)c(=O)cc2OC)C1` (configuration not stated), for which the inhibition is -5.9%.

Regarding `Cc1ccccc1NC(=O)NCc1ccsc1`, the inhibition was -8.6%.

For `CC(C)N(c1snnc1N)C(C)C`, the inhibition is -2.94%.

For orientation: inhibition means the change of the read-out against control, counted positive when it falls.
